From ChEMBL document CHEMBL1961873, “Compounds: GSK PKIS; Assays: Nanosyn kinase panel” (2012) come the findings set out here.

Assay [1] deals with Glycogen synthase kinase-3 beta (Homo sapiens) (UniProt P49841). Particulars: at 1 µM.
In assay [2] the target is Homeodomain-interacting protein kinase 1 (Homo sapiens) (UniProt Q86Z02). Particulars: at 0.1 µM.
For assay [3] the target is unchanged. Particulars: at 1 µM.
Assay [4] addresses T1, Homeodomain-interacting protein kinase 4 (Homo sapiens) (UniProt Q8NE63).
T1 sequence (whole entry): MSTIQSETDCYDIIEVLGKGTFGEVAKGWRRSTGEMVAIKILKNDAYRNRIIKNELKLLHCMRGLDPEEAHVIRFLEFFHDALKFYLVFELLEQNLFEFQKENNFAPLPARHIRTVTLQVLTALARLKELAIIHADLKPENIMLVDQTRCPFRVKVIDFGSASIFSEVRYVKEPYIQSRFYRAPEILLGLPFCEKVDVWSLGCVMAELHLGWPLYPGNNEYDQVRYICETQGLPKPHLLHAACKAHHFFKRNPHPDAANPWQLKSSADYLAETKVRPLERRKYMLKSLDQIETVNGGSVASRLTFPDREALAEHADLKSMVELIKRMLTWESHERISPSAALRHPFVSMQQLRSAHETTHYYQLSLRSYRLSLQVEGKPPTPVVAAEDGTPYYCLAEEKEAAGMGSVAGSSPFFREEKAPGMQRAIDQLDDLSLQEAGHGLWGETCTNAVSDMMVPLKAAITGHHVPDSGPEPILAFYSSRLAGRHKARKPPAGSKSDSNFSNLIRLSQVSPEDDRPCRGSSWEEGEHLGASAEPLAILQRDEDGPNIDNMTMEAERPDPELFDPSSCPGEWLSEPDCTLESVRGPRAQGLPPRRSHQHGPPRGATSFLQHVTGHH
The following applies: at 0.1 µM.

Assay [5] addresses T1, Homeodomain-interacting protein kinase 4 (Homo sapiens). Particulars: at 1 µM.
For assay [6], the target named is Mitogen-activated protein kinase 9 (Homo sapiens) (UniProt P45984). The following applies: at 0.1 µM.
Chain of Mitogen-activated protein kinase 9 (Homo sapiens) (P45984 whole entry, looked up): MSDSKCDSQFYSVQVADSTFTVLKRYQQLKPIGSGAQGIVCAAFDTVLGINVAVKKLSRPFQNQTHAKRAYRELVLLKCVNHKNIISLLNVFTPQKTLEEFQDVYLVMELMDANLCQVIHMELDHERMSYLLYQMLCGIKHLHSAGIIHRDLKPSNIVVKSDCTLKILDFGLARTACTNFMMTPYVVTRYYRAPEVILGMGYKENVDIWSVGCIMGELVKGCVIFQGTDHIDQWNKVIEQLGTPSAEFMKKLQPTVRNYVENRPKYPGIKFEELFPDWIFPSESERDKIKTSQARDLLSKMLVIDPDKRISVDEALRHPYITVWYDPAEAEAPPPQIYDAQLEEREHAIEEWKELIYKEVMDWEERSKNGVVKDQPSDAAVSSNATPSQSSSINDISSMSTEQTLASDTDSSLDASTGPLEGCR
For assay [7] the target is unchanged. The following applies: at 1 µM.
For assay [8], the target named is Mitogen-activated protein kinase 1 (Homo sapiens) (UniProt P28482). Particulars: at 0.1 µM.
Chain of Mitogen-activated protein kinase 1 (Homo sapiens) (P28482 whole entry): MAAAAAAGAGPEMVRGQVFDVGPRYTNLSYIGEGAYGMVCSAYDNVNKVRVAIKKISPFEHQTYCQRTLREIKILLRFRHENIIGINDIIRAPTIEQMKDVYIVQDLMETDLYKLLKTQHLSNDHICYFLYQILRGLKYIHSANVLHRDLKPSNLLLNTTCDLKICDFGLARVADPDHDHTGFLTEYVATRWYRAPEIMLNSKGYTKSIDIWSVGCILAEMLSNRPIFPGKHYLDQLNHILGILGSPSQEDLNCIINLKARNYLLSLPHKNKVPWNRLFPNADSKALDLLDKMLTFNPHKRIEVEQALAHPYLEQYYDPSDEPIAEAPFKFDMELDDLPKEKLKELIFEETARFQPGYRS
Assay [9] shares this target. The following applies: at 1 µM.
In assay [10] the target is Mitogen-activated protein kinase 3 (Homo sapiens) (UniProt P27361). The following applies: at 0.1 µM.
Chain of Mitogen-activated protein kinase 3 (Homo sapiens) (P27361 whole entry): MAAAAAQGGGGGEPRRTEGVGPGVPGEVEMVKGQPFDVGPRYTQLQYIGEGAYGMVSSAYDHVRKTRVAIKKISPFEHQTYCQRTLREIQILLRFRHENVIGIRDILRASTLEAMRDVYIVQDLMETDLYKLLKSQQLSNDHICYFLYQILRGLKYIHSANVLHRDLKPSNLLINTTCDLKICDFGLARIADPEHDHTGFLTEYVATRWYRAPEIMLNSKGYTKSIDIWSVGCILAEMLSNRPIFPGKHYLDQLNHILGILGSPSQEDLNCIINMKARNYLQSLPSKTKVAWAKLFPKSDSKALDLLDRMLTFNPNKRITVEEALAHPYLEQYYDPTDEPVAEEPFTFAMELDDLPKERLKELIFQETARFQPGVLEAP
Assay [11] shares this target. Particulars: at 1 µM.
Assay [12] concerns the target SRSF protein kinase 3 (Homo sapiens) (UniProt Q9UPE1). Particulars: at 0.1 µM.
Assay [13] has the same target. The following applies: at 1 µM.
Assay [14] concerns the target Mitogen-activated protein kinase 14 (Homo sapiens) (UniProt Q16539). The following applies: at 0.1 µM.
The target is the same in assay [15]. The following applies: at 1 µM.
Assay [16] deals with Mitogen-activated protein kinase 11 (Homo sapiens) (UniProt Q15759). The following applies: at 0.1 µM.
Chain of Mitogen-activated protein kinase 11 (Homo sapiens) (Q15759 whole entry): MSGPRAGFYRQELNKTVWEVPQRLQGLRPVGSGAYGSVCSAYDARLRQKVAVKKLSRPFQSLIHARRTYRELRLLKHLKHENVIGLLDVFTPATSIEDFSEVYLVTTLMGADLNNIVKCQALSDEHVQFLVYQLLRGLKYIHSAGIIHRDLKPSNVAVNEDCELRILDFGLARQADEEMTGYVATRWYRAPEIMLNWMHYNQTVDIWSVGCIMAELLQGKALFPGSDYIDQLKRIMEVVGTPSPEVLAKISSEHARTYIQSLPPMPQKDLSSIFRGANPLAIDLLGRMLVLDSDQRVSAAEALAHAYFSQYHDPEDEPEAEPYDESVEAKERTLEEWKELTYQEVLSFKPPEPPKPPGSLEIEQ
Assay [17] shares this target. The following applies: at 1 µM.
Assay [18] has as its target T2, Mitogen-activated protein kinase 13 (Homo sapiens) (UniProt O15264).
T2 sequence (whole entry): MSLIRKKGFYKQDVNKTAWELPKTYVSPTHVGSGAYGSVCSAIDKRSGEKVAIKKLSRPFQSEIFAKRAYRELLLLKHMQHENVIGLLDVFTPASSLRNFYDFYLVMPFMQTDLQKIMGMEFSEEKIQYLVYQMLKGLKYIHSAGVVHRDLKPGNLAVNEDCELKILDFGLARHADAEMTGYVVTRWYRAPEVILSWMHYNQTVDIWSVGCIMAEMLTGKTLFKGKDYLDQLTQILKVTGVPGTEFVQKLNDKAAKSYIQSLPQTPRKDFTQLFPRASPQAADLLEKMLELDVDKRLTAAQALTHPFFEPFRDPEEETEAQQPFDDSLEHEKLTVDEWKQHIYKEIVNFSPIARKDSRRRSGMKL
The following applies: at 0.1 µM.

The target in assay [19] is T2, Mitogen-activated protein kinase 13 (Homo sapiens). Particulars: at 1 µM.
Assay [20] has as its target T3, Mitogen-activated protein kinase 12 (Homo sapiens) (UniProt P53778).
T3 sequence (whole entry): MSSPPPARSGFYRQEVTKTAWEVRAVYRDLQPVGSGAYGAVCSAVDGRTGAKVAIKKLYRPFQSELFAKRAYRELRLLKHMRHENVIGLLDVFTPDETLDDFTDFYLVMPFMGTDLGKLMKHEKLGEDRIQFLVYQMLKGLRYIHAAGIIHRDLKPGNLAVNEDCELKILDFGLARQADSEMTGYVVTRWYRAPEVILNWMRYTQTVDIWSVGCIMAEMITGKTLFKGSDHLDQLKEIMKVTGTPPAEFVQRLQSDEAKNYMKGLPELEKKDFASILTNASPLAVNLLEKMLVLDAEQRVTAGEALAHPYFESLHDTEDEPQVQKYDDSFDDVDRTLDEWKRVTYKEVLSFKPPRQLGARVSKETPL
Particulars: at 0.1 µM.

Chain of Mitogen-activated protein kinase 14 (Homo sapiens) (Q16539 whole entry): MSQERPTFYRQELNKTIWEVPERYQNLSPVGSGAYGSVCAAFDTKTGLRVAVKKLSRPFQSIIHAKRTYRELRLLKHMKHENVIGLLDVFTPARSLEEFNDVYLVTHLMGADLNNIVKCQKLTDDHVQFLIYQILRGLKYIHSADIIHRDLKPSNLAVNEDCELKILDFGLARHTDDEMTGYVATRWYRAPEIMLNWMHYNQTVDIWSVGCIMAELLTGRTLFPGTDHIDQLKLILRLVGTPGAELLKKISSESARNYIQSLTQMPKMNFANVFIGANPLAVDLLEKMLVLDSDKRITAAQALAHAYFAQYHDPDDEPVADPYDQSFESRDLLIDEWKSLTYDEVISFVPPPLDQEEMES
Chain of SRSF protein kinase 3 (Homo sapiens) (Q9UPE1 whole entry): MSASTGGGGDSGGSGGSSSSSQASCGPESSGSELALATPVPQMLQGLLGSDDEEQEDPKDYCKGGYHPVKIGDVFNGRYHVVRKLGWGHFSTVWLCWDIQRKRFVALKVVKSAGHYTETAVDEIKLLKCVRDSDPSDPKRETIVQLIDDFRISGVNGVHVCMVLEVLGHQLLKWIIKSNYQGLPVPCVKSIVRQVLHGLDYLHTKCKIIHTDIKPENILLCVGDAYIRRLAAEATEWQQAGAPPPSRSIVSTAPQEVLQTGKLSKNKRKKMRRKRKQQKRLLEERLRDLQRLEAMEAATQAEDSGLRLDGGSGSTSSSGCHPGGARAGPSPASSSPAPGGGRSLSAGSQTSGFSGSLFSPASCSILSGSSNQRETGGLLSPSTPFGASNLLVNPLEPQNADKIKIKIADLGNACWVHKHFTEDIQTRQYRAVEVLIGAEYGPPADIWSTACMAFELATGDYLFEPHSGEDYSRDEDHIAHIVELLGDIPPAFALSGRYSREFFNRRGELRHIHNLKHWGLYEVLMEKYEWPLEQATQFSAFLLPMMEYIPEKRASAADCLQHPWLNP
Chain of Homeodomain-interacting protein kinase 1 (Homo sapiens) (Q86Z02 whole entry, looked up): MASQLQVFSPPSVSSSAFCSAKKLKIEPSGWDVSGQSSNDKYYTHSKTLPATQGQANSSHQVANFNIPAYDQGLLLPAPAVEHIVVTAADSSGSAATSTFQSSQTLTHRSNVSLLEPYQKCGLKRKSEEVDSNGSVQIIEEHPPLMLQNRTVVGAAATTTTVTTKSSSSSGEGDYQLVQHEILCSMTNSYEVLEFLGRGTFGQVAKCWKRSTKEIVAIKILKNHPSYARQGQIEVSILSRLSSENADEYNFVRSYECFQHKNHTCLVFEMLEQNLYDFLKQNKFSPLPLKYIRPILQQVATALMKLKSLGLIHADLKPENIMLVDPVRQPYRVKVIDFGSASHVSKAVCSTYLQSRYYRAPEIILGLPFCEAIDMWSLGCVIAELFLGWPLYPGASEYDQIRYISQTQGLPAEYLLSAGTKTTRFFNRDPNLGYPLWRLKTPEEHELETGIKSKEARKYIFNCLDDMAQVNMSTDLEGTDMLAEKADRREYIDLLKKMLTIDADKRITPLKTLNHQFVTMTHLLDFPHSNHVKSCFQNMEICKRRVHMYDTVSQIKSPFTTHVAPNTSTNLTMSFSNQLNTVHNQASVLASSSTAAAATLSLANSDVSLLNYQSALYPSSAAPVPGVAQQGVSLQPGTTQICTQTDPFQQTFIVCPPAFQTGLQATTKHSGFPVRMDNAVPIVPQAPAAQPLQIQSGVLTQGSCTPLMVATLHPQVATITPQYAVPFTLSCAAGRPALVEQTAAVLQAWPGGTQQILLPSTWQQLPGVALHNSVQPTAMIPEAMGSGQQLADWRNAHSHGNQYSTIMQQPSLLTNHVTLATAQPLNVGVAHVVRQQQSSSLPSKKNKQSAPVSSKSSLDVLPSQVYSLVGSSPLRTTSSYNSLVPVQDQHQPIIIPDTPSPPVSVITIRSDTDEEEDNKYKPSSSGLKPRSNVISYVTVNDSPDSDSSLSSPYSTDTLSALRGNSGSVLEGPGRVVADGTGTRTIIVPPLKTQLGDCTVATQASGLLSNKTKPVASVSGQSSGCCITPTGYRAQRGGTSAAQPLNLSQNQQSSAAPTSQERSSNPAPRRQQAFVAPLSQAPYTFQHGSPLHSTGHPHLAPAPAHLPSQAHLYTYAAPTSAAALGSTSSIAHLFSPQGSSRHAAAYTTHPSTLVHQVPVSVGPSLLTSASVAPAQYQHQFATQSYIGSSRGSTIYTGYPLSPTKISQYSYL
Chain of Glycogen synthase kinase-3 beta (Homo sapiens) (P49841 whole entry, looked up): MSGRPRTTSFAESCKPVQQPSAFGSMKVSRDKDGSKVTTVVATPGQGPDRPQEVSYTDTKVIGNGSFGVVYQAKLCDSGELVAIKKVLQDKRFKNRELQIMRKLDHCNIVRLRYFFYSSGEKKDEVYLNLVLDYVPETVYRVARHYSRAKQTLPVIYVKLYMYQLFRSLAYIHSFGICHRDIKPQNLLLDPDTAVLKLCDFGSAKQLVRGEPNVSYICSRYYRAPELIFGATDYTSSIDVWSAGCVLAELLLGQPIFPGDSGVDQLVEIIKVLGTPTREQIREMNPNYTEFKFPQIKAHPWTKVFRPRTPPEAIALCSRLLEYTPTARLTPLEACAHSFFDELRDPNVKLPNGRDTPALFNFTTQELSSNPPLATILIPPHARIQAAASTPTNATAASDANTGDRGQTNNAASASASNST

In general, inhibition refers to the relative decrease from the control value, in per cent. On to `Cc1nnc(-c2ccc(C)c(-c3ccc(C(=O)NCc4ccc(Cl)cc4)cc3)c2)o1`, for which the inhibition in assay [1] is 4.25%; in [2], -2.88%; in [3], -3.98%; in [4], -0.69%; in assay [5], 0.29%; in assay [6], 4.09%. Further, the inhibition in assay [7] was 4.44%; in assay [8], 8.3%; in assay [9], 4.45%; in [10], 2.96%; in assay [11] it was 3.65%; in assay [12] it was -1.7%. For the same compound, the inhibition in [13] was -0.7%; in assay [14], 9.97%; in assay [15], 54.2%; in assay [16] it was 6.73%; in assay [17] it was 27.7%; in assay [18], 1.96%. In addition, the inhibition in assay [19] is 3.99%; in assay [20], 1.42%.

As for `FC(F)(F)c1cccc(Nc2nccc(-c3cnn4nc(-c5ccccc5)ccc34)n2)c1`, the inhibition in assay [2] was 7.68%; in assay [3] it was 51.8%; in assay [4] it was 6.64%; in assay [5], 35.8%; in [6] it was -0.53%; in assay [7], -1.92%. Further, the inhibition in assay [8] was 4.13%; in assay [9], 3.46%; in assay [10], 0.87%; in assay [11], 3%; in assay [12] it was -2.14%; in assay [13] it was 1.08%. Besides, the inhibition in assay [14] stood at 3.54%; in assay [15], 1.79%; in assay [16], 3.08%; in assay [17] it was 3.39%; in [18], 1.85%; in assay [19], 0.28%. Further, the inhibition in assay [20] is 1.53%.

For the compound `O=C1Nc2ccc(I)cc2C1=Cc1cc(Br)c(O)c(Br)c1`, the inhibition was 5.98% in [1]; -1.21% in assay [2]; 6.66% in assay [3]; -0.29% in assay [4]; 6.76% in assay [5]; 5.13% in assay [6]. The inhibition in [7] was 7.68%; in assay [8], 2.02%; in [9], 4.96%; in assay [10], 3.73%; in assay [11] it was 96.8%; in assay [12], 3.61%. For the same compound, the inhibition in assay [13] came to 0.2%; in [14] it was 5.09%; in assay [15], 8.57%; in assay [16], 1.97%; in [17], 4.59%; in assay [19], 4.77%. Also, the inhibition in assay [20] turned out to be 3.23%.

For the compound `Cc1ccc(C(=O)NC2CCC2)cc1-c1ccc(C(=O)NCC2CC2)cc1`, the inhibition in assay [1] was 3.43%; in assay [2] it was -0.93%; in assay [3], 2.06%; in assay [4], -0.06%; in assay [5], 1.07%; in assay [6], 2.74%. Moreover, the inhibition in [7] is 3.35%; in [8], 0.32%; in assay [9], 3.11%; in assay [10] it was 2.05%; in assay [11], 2.32%; in assay [12] it was -2.8%. The inhibition in assay [13] is -1.15%; in assay [16], 10.7%; in assay [17], 48.2%; in assay [18] it was 1.41%; in [19] it was 2.78%; in assay [20], 3.67%.

For `CCc1nccc2c1nc(-c1nonc1N)n2CC`, the inhibition is 8.38% in [1]; -0.74% in assay [2]; 6.91% in [3]; 0.62% in assay [4]; 9.48% in assay [5]; 3.7% in [6]. Also, the inhibition in assay [7] is 3.34%; in [8] it was -1.66%; in [9] it was 0.54%; in assay [10] it was 1.33%; in assay [11], 1.77%; in assay [12], -1.38%. Moreover, the inhibition in assay [13] is -1.65%; in [14] it was 3.67%; in [16] it was 2.18%; in assay [17] it was 1.56%; in [18] it was -1.2%; in assay [19], 1.58%. In addition, the inhibition in assay [20] is -1.3%.

`COc1ccc(-c2ccc3c(NC(=O)C4CC4)n[nH]c3n2)cc1`: the inhibition in assay [2] was 1.57%; in assay [3] it was 2.49%; in assay [4], 0.72%; in assay [5] it was 0.93%; in [6] it was 3.56%; in assay [7] it was 1.85%. The inhibition in [8] is 2.19%; in assay [9] it was 3.67%; in [10] it was 4.98%; in assay [11] it was 4.66%; in assay [12] it was -1.22%; in [13], 1.44%. Also, the inhibition in assay [14] is 1.32%; in assay [15], 5.28%; in assay [16] it was 2.79%; in [17] it was 8.84%; in assay [18], -0.41%; in assay [19] it was 0.43%. For the same compound, the inhibition in assay [20] was 1.27%.

As for `c1ccc(Oc2ccc(Nc3ncc(-c4ccccc4)o3)cc2)cc1`, the inhibition in assay [1] is 7.42%; in [2] it was 1.51%; in assay [3], 3.29%; in assay [4], -0.61%; in assay [5], 1.2%; in assay [6], 0.54%. Besides, the inhibition is 2.94% in [7]; -1.99% in assay [8]; 6.11% in [9]; 1.01% in assay [10]; 1.29% in assay [11]; 0.57% in assay [12]. The inhibition in [13] is 0.33%; in [14] it was 5.45%; in [15] it was 8.09%; in assay [16], -0.05%; in assay [17] it was 4.25%; in assay [18], 1.2%. The inhibition in assay [19] was 0.96%; in [20] it was -0.32%.
